Among all 420,000 compounds or so, about 64,000 (15%) were called active. Another 27% or so got no clear call; they are omitted. Not all results are given here. Values without a mark were called inactive. Calls come from the whole dose curve; as a rule, active = well fitted inhibition curve with a large enough effect; inconclusive = small, poorly fitted or top-dose-only effect; inactive = flat fitted curve, though single readings scatter.
experiment: qHTS for Inhibitors of human tyrosyl-DNA phosphodiesterase 1 (TDP1): qHTS in cells in absence of CPT; details: DT40 Tdp1-/- hTDP1 cells, no CPT, ATP luminescence, 48 h; activity change, negative = growth inhibition: at 46.2 µM (top of the series); note: nearly all actives have a fitted effect of over 55% in size
Method in brief: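 Compound effects on proliferation are scored in DT40 Tdp1-/-;hTDP1 cells in the absence of CPT. ATP levels (CellTiter-Glo luminescence) are recorded after a ≥48 hr, 37 °C incubation.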
% is set by controls: 0 for no effect and ±100 for the full control effect; potency is the fitted concentration of half-maximal effect.

| Structure (SMILES) | activity change, negative = growth inhibition | Potency |
| --- | --- | --- |
| CCOC(=O)c1cnc(COc2ccccc2Cl)[nH]c1=O | -9.74% |  |
| CCOC(=O)c1ccccc1NC(=O)CSc1nc2c(sc(=S)n2CC)c(=O)[nH]1 | 16.5% |  |
| COc1ccc(-c2nc3nc(C)cc(C)n3c2Nc2c(C)cccc2C)cc1 |  | 18.4 µM (active) |
| COc1ccc(C(=NN)c2ccc(OC)cc2)cc1 | -24.3% |  |
| C=C1C([C@@]2(C)C(OC(C)=O)CC(=O)O[C@@](C)(COC(C)=O)C2CC(=O)OC)C(OC=O)C(OC(=O)C(O)C(C)CC)[C@]2(C)C(c3ccoc3)CC(=O)C12O (stereo not given in full) |  | 4.61 µM (active) |
| Cc1ccc(C(=O)N/N=C\c2cc(Br)c(Br)o2)cn1 |  | 16.4 µM (active) |
| Cc1cc([N+](=O)[O-])ccc1NC1CCCC1 | 1.28% |  |
| O=C(OCc1nnc(-c2ccccc2)o1)c1ccc2c(c1)C(=O)N(CCc1ccccc1)C2=O | -6.81% |  |
| Cc1cc(NS(=O)(=O)c2ccc(NC(=O)c3cccnc3)cc2)nc(C)n1 | -9.45% |  |
| CCC(C)(C)NC(=O)CN(C(=O)CCC(=O)Nc1cc(C)ccn1)c1ccc2c(c1)OCCO2 | -8.85% |  |
| CC(=O)Nc1ccccc1Sc1ccc2c3c(cccc13)C(=O)N(c1ccc(C)cc1)C2=O |  | 16.4 µM (active) |
| COc1ccc(NC(=O)CCNS(=O)(=O)c2ccc3c(c2)c(=O)n(C)c(=O)n3C)cc1OC | -28% |  |
| Cc1[nH]n(-c2ccc(Cl)cc2)c(=O)c1/C=N/n1c(C)nc2ccccc2c1=O |  | 18.4 µM (active) |
| O=C(NCC(O)c1ccc([N+](=O)[O-])cc1)C1CCCCC1 (stereo not given) | 13.8% |  |
| NC(=O)Cc1ccc2c(c1)[nH]c1ccccc12 | -1.59% |  |
| Cc1occc1C(=O)Nc1cccc(Cn2cccn2)c1 | -25.6% |  |
| Cc1cccc(-n2ncc(C(=O)N3CCc4ccccc4C3)c2C2CCN(C(=O)OC(C)(C)C)CC2)c1 | -6.29% |  |
| Clc1ccc(-c2cc(COc3ccccc3)no2)cc1Cl | -3.75% |  |
| CCCc1cc(=O)oc2c(C)c(O)c(CN3CCCCC3)cc12 | -0.456% |  |
| COC(=O)C1=C(C)N(Cc2ccccc2)C(=NCCCOC(C)C)N[C@H]1c1ccccc1 |  | 10.3 µM (active) |
| O=c1[nH][nH]c(=O)c2cc(N3CCCC3)ccc12 | -0.739% |  |
| COC(=O)COc1ccc(C2NC(=O)NC(C)=C2C(=O)NCc2ccccc2)cc1OC (stereo not given) | 7.11% |  |
| COCCNc1nc(NCc2ccc(NC(C)=O)cc2)c2sccc2n1 | -5.82% |  |
| Cc1nnc(SCc2cc(=O)c3cc(F)ccc3[nH]2)n1C | 12% |  |
| COc1ccccc1CN1CCNC(=O)C1CC(=O)N(C)CC1CCOCC1 (stereo not given) | 17.6% |  |
| COc1ccccc1NC(=S)NC(=O)C(C)C | -4.21% |  |
| CCOC(=O)C1CCN(C(=O)C2CCN(S(=O)(=O)N3CCCC3)CC2)CC1 | -12.4% |  |
| COc1cc(C=NC2CCCCC2)ccc1O | -20.7% |  |

| Structure (SMILES) | activity change, negative = growth inhibition | Potency |
| --- | --- | --- |
| CC(C)c1nnc(NC(=O)C2CC(=O)N(CCc3ccc(F)cc3)C2)s1 (stereo not given) | -1.1% |  |
| O=C(Nc1ccccc1)c1ccc2nsnc2c1 | -22.4% |  |
| Cc1ccc(S(=O)(=O)N2C[C@H]3C(=O)C[C@@H](c4cccc5ccccc45)N(S(=O)(=O)c4ccc(C)cc4)[C@H]3C[C@H]2c2ccc(Cl)cc2)cc1 | -23.3% |  |
| CONC(=O)c1cc(OCC(F)(F)F)ccc1OCC(F)(F)F | 2.93% |  |
| Cc1ccc(CN2C(=O)CCC2C(=O)NCCCN2CCCCC2C)cc1 (stereo not given) | -0.806% |  |
| CC(C)c1nc2ccc(C(=O)O)cc2[nH]1 | 10.6% |  |
| CCc1cccc(NC(=O)COC(=O)c2cc(=O)c3ccccc3o2)c1 | -0.297% |  |
| CCCNC(=O)CCC(=O)N1Cc2ccccc2Oc2ncccc21 | -4.93% |  |
| Cc1ccc(NC(=O)CN2CCC(C(N)=O)CC2)cc1[N+](=O)[O-] | -11.3% |  |
| O=C(O)CC1S/C(=N\N=C/c2ccccc2O)N(c2ccc(O)cc2)C1=O (stereo not given) | -0.385% |  |
| Cc1cc(C(=O)CC#N)c(C)n1CC(F)(F)F | -20.7% |  |
| Cc1ccc(OCc2cc(C(=O)N(C)CCn3ccnc3C)no2)cc1C | -29.8% |  |
| O=C(NC1CC(=O)N(c2ccc(F)cc2)C1)C1CCCCC1 (stereo not given) | -0.378% |  |
| CSCCC(Nc1nc2ccccc2s1)C(=O)O (stereo not given) | -13.3% |  |
| Cc1oc(-c2ccccc2F)nc1CN1CCC(C(=O)NCCc2ccc(Cl)cc2)CC1 |  | 16.4 µM (active) |
| Cc1cc(C)n(CCNCc2c(C(=O)N3C[C@@H](C)O[C@@H](C)C3)nc3ccc(Cl)cn23)n1 | -0.569% |  |
| COC(=O)C1CCN(C(=O)COC(=O)c2cc(S(=O)(=O)N3CCOCC3)ccc2C)CC1 | -11% |  |
| CC(C)C1=CC2=CC[C@H]3[C@](C)(C(=O)O)CCC[C@]3(C)C2CC1 (stereo not given in full) | 3.41% [at 9.04 µM] |  |
| CCOC(=O)CSc1nc2c(c(=O)n(Cc3ccccc3Cl)c(=O)n2C)n1C | -3.48% |  |
| O=C(O)CCCCC(=O)O | -2.12% |  |
| CC(=O)c1cccc(NC(=S)N2CCCC2)c1 | 25.2% |  |
| CC(C)[C@H](NC(=O)N1CCn2c1nc1ccccc12)C(=O)NC1CC1 | -17.3% |  |
| Cc1nn(Cc2ccccc2)c(C)c1C(=O)N1CCN(CC(=O)Nc2ccccc2Cl)CC1 |  | 23.1 µM (active) |
| O=c1cc(-c2ccccc2)n2c(SCc3ccccc3)nnc2[nH]1 |  | inactive |
| O=C1C(=O)N(CCN2CCOCC2)C(c2ccccn2)/C1=C(/O)c1ccc(Cl)cc1 (stereo not given) | -2.58% |  |
| O=C(NNC1=C(C(=O)C(F)(F)F)CCC1)c1ccncc1 |  | 1.64 µM (active) |
| O=C1CCc2cc(S(=O)(=O)Nc3ccc(C(F)(F)F)cc3)cc3c2N1CC3 | -17.8% |  |

— PubChem BioAssay AID686978 (National Center for Advancing Translational Sciences (NCATS), 2013)
